Molecules are shown by their SMILES. Activity calls are given as the source filed them. Rule for the calls: active = hit-call score of the fitted dose curve at least 0.9, where 1 is the maximum; inactive = score below 0.9.

Read-out in assay [1]: Transforming growth factor beta 1 (TGFb1), TGFB1 (gene 7040)
Nature of the assay: BSK_KF3CT_TGFb1: BioMAP Diversity Plus: KF3CT Assay for Transforming growth factor beta 1 (TGFb1) Biomarker Activity (AID 2283072). The settings on record: primary human keratinocytes with fibroblasts; actives raise or lower the signal. A digest of the protocol: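 Primary human skin cells (keratinocytes, foreskin fibroblasts) were co-cultured, exposed to test chemical and sampled at 24 h. TGF-b1 levels were measured by ELISA and fitted bidirectionally relative to DMSO.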

Read-out in assay [2]: C-C motif chemokine 2 (Homo sapiens) (UniProt P13500)
Nature of the assay: BSK_KF3CT_MCP1: BioMAP Diversity Plus: KF3CT Assay for Monocyte Chemoattractant Protein 1 (MCP1/CCL2) Biomarker Activity (AID 2283073). The settings on record: primary human keratinocytes with fibroblasts; actives raise or lower the signal. In a few lines:
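Biomarker MCP-1 is measured by ELISA in primary human keratinocytes co-cultured with foreskin fibroblasts, 24 h after chemical treatment; DMSO serves as the negative control and activity baseline.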

Read-out in assay [3]: Matrix Metallopeptidase 9 (MMP9), MMP9 (gene 4318)
Nature of the assay: BSK_KF3CT_MMP9: BioMAP Diversity Plus: KF3CT Assay for Matrix Metallopeptidase 9 (MMP9) Biomarker Activity (AID 2283074).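 For AC50: MMP9 protein level quantified by ELISA in the co-culture.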 The settings on record: primary human keratinocytes with fibroblasts; actives raise or lower the signal. In a few lines:
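Human keratinocyte/foreskin fibroblast co-culture; compound added; 24 h; MMP-9 by ELISA; bidirectional fit vs DMSO baseline.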

Read-out in assay [4]: urokinase plasminogen activator (uPA), PLAU (gene 5328)
Put plainly: BSK_KF3CT_uPA: BioMAP Diversity Plus: KF3CT Assay for urokinase plasminogen activator (uPA) Biomarker Activity (AID 2283075). The settings on record: primary human keratinocytes with fibroblasts; actives raise or lower the signal. A digest of the protocol: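 ELISA readout of uPA, analyzed for signal gain or loss relative to DMSO, from a human primary keratinocyte–foreskin fibroblast co-culture measured 24 h after chemical treatment.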

Read-out in assay [5]: CD40, CD40 (gene 958)
Nature of the assay: BSK_LPS_CD40: BioMAP Diversity Plus: LPS Assay for CD40 Biomarker Activity (AID 2283076). As to conditions: primary human HUVEC with PBMC; actives raise or lower the signal. In a few lines:
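Using a multiplexed primary human co-culture (umbilical vein endothelium plus PBMC), CD40 was read by ELISA 24 h after dosing, with cytotoxicity tracked by sulforhodamine B staining of parallel cultures and activity fitted bidirectionally versus DMSO.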

Read-out in assay [6]: E-selectin (Homo sapiens) (UniProt P16581)
Put plainly: BSK_LPS_Eselectin: BioMAP Diversity Plus: LPS Assay for Eselectin Biomarker Activity (AID 2283077). As to conditions: primary human HUVEC with PBMC; actives raise or lower the signal. A digest of the protocol:
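Dose chemical onto LPS-driven HUVEC/PBMC co-culture; after 24 h, run ELISA for E-selectin; fit up- and down-going responses relative to DMSO control.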

Read-out in assay [7]: Interleukin-8 (IL8), CXCL8 (gene 3576)
Nature of the assay: BSK_LPS_IL8: BioMAP Diversity Plus: LPS Assay for Interleukin-8 (IL8) Biomarker Activity (AID 2283078). The settings on record: primary human HUVEC with PBMC; actives raise or lower the signal. In a few lines: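 In this LPS system, chemical-treated human umbilical vein endothelium/PBMC co-cultures were harvested at 24 h for IL-8 ELISA.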

Assay [8] in a line: BSK_LPS_SRB: Viability Assessment in the BioMAP Diversity Plus: LPS Assay (AID 2283079).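 Note: total protein by sulforhodamine B absorbance as a cytotoxicity measure; measured one day after compound addition; fitted in both directions against DMSO so loss or gain of signal counts.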 As to conditions: primary human HUVEC with PBMC. A digest of the protocol:
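Cytotoxicity endpoint in human endothelial–PBMC co-culture: 24 h exposure, then SRB (0.1%) staining, 560 nm read.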

Read-out in assay [9]: Interleukin-1 alpha (IL1a), IL1A (gene 3552)
Put plainly: BSK_LPS_IL1a: BioMAP Diversity Plus: LPS Assay for Interleukin-1 alpha (IL1a) Biomarker Activity (AID 2283080). As to conditions: primary human HUVEC with PBMC; actives raise or lower the signal. A digest of the protocol: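 Primary human HUVEC and PBMC co-culture stimulated with LPS is dosed and harvested at 24 h. Both increases and decreases in ELISA-measured IL-1a are scored relative to DMSO.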

Read-out in assay [10]: Monocyte Chemoattractant Protein-1 (MCP1), CCL2 (gene 6347)
Put plainly: BSK_LPS_MCP1: BioMAP Diversity Plus: LPS Assay for Monocyte Chemoattractant Protein-1 (MCP1) Biomarker Activity (AID 2283081).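 For AC50: secreted MCP-1 protein quantified by ELISA in culture supernatant.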 The settings on record: primary human HUVEC with PBMC; actives raise or lower the signal. A digest of the protocol: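 Values derive from bidirectional fitting against DMSO of ELISA-measured MCP-1 in a human primary endothelial and mononuclear cell co-culture, 24 h after chemical addition under LPS activation.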

Assay [11] in a line: BSK_LPS_PGE2: BioMAP Diversity Plus: LPS Assay for Prostaglandin E2 (PGE2) Biomarker Activity (AID 2283082).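 For AC50: secreted prostaglandin E2 measured by ELISA in LPS-stimulated co-culture.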 As to conditions: primary human HUVEC with PBMC; actives raise or lower the signal. In a few lines:
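LPS-activated HUVEC/PBMC co-culture; cmpd dosed, 24 h; PGE2 by ELISA; bidirectional fit vs DMSO; SRB (0.1%, TCA-fixed, 560 nm) in parallel plates for overt cytotox.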

Read-out in assay [12]: Macrophage colony-stimulating factor (MCSF), CSF1 (gene 1435)
Nature of the assay: BSK_LPS_MCSF: BioMAP Diversity Plus: LPS Assay for Macrophage colony-stimulating factor (MCSF) Biomarker Activity (AID 2283083). As to conditions: primary human HUVEC with PBMC; actives raise or lower the signal. In a few lines: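 Bidirectional fit versus DMSO of ELISA-measured M-CSF in co-cultured human umbilical vein endothelial cells and PBMC, sampled 24 h after dosing.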

Read-out in assay [13]: Tissue Factor, F3 (gene 2152)
Nature of the assay: BSK_LPS_TissueFactor: BioMAP Diversity Plus: LPS Assay for Tissue Factor Biomarker Activity (AID 2283084). The settings on record: primary human HUVEC with PBMC; actives raise or lower the signal. A digest of the protocol:
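Read-out: CD142 ELISA, 24 h. System: LPS-driven human endothelial/PBMC co-culture. Analysis: up- or down-signal fitted against DMSO.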

Read-out in assay [14]: Tumor necrosis factor (Homo sapiens) (UniProt P01375)
Put plainly: BSK_LPS_TNFa: BioMAP Diversity Plus: LPS Assay for Tumour Necrosis Factor alpha (TNFa) Biomarker Activity (AID 2283085). As to conditions: primary human HUVEC with PBMC; actives raise or lower the signal. A digest of the protocol: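 Read-out is ELISA of TNFa in primary human endothelial cell–PBMC co-cultures at 24 h after compound. Activity in either direction was fitted against DMSO.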

Read-out in assay [15]: Vascular cell adhesion molecule 1 (VCAM1), VCAM1 (gene 7412)
Nature of the assay: BSK_LPS_VCAM1: BioMAP Diversity Plus: LPS Assay for Vascular cell adhesion molecule 1 (VCAM1) Biomarker Activity (AID 2283086). The settings on record: primary human HUVEC with PBMC; actives raise or lower the signal. In a few lines:
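HUVEC + PBMC co-culture, LPS system; compound 24 h; VCAM-1 by ELISA; bidirectional fit vs DMSO control; parallel SRB (0.1%, TCA-fixed, 560 nm) for cytotoxicity.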

Read-out in another assay: CD38, CD38 (gene 952)
Put plainly: BSK_SAg_CD38: BioMAP Diversity Plus: SAg Assay for CD38 Biomarker Activity (AID 2283087). As to conditions: primary human HUVEC with PBMC; actives raise or lower the signal. A digest of the protocol:
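Human HUVEC plus PBMC co-culture stimulated with superantigen; CD38 measured by ELISA 24 h after chemical dosing. Fluorescence read-out, bidirectional fit against DMSO; cytotoxicity tracked in parallel by SRB and Alamar Blue.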

Read-out in assay [16]: CD40, CD40 (gene 958)
Nature of the assay: BSK_SAg_CD40: BioMAP Diversity Plus: SAg Assay for CD40 Biomarker Activity (AID 2283088). As to conditions: primary human HUVEC with PBMC; actives raise or lower the signal. In a few lines:
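Endpoint derived by fitting increases or decreases versus DMSO controls. CD40 is detected by fluorescence ELISA in a human vascular co-culture of endothelium and PBMC at 24 h.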

Read-out in another assay: CD69, CD69 (gene 969)
Put plainly: BSK_SAg_CD69: BioMAP Diversity Plus: SAg Assay for CD69 Biomarker Activity (AID 2283089).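 For AC50: cell surface CD69 protein quantified by ELISA with fluorescence detection.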 As to conditions: primary human HUVEC with PBMC; actives raise or lower the signal. In a few lines: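 ELISA, fluorescence read-out: CD69 on human umbilical vein endothelial cell + PBMC co-culture, 24 h post-dosing. Gain or loss of signal fitted bidirectionally against DMSO baseline.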

Read-out in assay [17]: Monocyte Chemoattractant Protein-1 (MCP1), CCL2 (gene 6347)
Put plainly: BSK_SAg_MCP1: BioMAP Diversity Plus: SAg Assay for Monocyte Chemoattractant Protein-1 (MCP1) Biomarker Activity (AID 2283090). The settings on record: primary human HUVEC with PBMC; actives raise or lower the signal. A digest of the protocol:
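MCP-1 levels in the endothelial–PBMC SAg co-culture were quantified by ELISA at 24 h post-dosing; both increases and decreases versus DMSO scored. Cytotoxicity monitored by SRB total protein in parallel cultures.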

Chain of E-selectin (Homo sapiens) (P16581 whole entry, looked up): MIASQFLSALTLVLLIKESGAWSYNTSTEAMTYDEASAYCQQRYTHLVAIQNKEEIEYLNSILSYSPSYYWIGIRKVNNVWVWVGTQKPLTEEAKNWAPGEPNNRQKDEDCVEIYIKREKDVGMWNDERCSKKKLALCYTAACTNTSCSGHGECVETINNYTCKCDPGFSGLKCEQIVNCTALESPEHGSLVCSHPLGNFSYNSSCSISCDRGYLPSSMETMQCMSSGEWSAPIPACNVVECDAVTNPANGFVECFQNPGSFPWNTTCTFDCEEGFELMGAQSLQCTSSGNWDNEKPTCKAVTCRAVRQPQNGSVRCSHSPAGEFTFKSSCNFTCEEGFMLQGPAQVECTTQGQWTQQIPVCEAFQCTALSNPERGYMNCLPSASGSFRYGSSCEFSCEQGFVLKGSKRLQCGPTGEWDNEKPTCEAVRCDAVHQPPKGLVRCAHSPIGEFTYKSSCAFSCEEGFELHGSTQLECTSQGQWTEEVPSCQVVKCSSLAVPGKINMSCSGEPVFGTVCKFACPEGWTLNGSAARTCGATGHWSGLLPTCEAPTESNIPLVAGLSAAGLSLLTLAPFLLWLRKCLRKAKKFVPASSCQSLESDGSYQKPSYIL
Chain of Tumor necrosis factor (Homo sapiens) (P01375 whole entry, looked up): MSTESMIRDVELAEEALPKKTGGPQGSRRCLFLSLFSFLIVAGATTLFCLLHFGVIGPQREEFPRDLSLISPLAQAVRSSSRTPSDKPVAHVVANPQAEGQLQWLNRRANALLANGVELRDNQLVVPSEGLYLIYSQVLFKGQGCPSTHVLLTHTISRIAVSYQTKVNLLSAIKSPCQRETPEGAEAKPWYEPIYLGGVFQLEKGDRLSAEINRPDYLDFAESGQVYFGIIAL

The AC50 is the midpoint of the concentration-response curve, whichever way the signal moves. Take `CC1=C(/C=C/C(C)=C/C=C/C(C)=C/C(=O)O)C(C)(C)CCC1`: the AC50 was 30.1 µM (active) in [1]; 32.4 µM (active) in [2]; 32.6 µM (active) in assay [3]; 31.2 µM (active) in assay [4]; 4.45 µM (active) with CD40, CD40 (gene 958) [5]; 6.18 µM (active) in [6]. Moreover, the AC50 in assay [11] is 0.918 µM (active); in assay [12], 4.31 µM (active); in assay [14] it was 0.358 µM (active); in [15], 24.3 µM (active); with CD38, CD38 (gene 952), 21.9 µM (active); with CD40, CD40 (gene 958) [16] it was 20.5 µM (active). Moreover, in the assay with CD69, CD69 (gene 969), the AC50 was 8.54 µM (active). Further, the result in [7], in [8], in assay [9], in [10], in assay [13] and in [17] was inactive.

Take `CN(C)C=O`: the outcome is “inactive” in [1]; “inactive” in [2]; “inactive” in assay [3]; “inactive” in [4]; “inactive” in the assay with CD40, CD40 (gene 958) [5]; “inactive” in [6]. Further, the outcome in assay [7], in assay [8], in [9], in assay [10], in [11] and in assay [12] was inactive. Further, the outcome was “inactive” in assay [13]; “inactive” in assay [14]; “inactive” in assay [15]; “inactive” in the assay with CD38, CD38 (gene 952); “inactive” with CD40, CD40 (gene 958) [16]; “inactive” with CD69, CD69 (gene 969). Besides, the result in assay [17] was inactive.

Turning to `Cc1cc(CCN2CCN(c3nsc4ccccc34)CC2)cc2c1NC(=O)CC2(C)C`, the AC50 in assay [1] is 13.2 µM (active); in [2] it was 28.8 µM (active); in assay [3] it was 16.5 µM (active); in assay [4], 13.4 µM (active); in the assay with CD40, CD40 (gene 958) [5] it was 14.3 µM (active); in assay [6], 30 µM (active). For the same molecule, the AC50 in assay [7] is 19.5 µM (active); in assay [8], 32.8 µM (active); in [9] it was 10.3 µM (active); in [10], 26.8 µM (active); in [11], 5.37 µM (active); in assay [12], 15.3 µM (active). In addition, the AC50 in assay [13] is 32.8 µM (active); in assay [14], 8.98 µM (active); in assay [15] it was 26 µM (active); with CD38, CD38 (gene 952) it was 13.4 µM (active); with CD40, CD40 (gene 958) [16], 14.2 µM (active); with CD69, CD69 (gene 969), 14.4 µM (active). In addition, the concentration at half-maximal activity (AC50) in assay [17] was 11.3 µM (active).

Values taken from PubChem BioAssay (EPA / NIEHS).
